In PubChem BioAssay (NCATS):
Inconclusive results are not listed. A number with no mark means an inactive call. The source made the active and inactive calls. Calls follow the shape of the dose curve; as a rule, active = well fitted cell-killing curve with a large enough effect; inconclusive = small, poorly fitted or top-dose-only effect; inactive = flat fitted curve, though single readings scatter.

test: Quantitative highthroughput screen to assess conditional lethalithy of NOMO1 cells grown in RPMI1640 with dialyzed fetal bovine serum (RPMI+ds) (AID 1963877); conditions: NOMO1 in RPMI+dialyzed FBS viability, ATP luminescence, 48 h; series mostly up to 45.8 µM; viability: at the top concentration; also: nearly all actives have a fitted effect of over 30% in size
Source text: Assay Provider: Jason Cantor Ph.D.
Department of Biochemistry
University of Wisconsin-Madison, Madison, WI, USA
Chemical screening studies have identified drug sensitivities across hundreds of cancer cell lines but most putative therapeutics fail to translate. Discovery and development of drug candidates in models that more accurately reflect nutrient levels in human blood is a major challenge. Here we performed high-throughput screens in conventional versus Human Plasma-Like Medium (HPLM) to identify compounds that were "missed" when screening using the artificial culture condition. Sets of conditional anticancer compounds spanned phases of clinical development and included non-oncology drugs were assessed. […] We also traced conditional phenotypes for several chemotherapeutics to availability of HPLM-specific metabolites and confirmed others for compounds whose reported targets are encoded by nonessential genes. Our findings establish generalizable strategies for exploiting conditional lethality in HPLM to reveal therapeutic candidates and mechanisms of action in cancer cells.
Described herein are the results of each viability screens against three cell lines: NOMO1 (an acute myeloid leukemia cell line); P12-Ichikawa (a T-cell acute lymphoblastic leukemia); and SEM (a B-cell ALL). Each assay was screened using 3 different cell culture media: homemade human plasma-Like medium with 10% dialyzed fetal bovine serum (HPLM+ds); RPMI1640 with 10% untreated FBS and 5mM glucose (RPMI+s); and RPMI1640 with 10% dialyzed fetal bovine serum and 5 mM glucose (RPMI+ds).
PROTOCOL TABLE (as described by Inglese J, Shamu CE and Guy RK. 2007)
SEQUENCE No. (e.g., 1, 2, 3, etc.); […] (e.g., Cells, Incubation, Reagent, etc.); VALUE and DESCRIPTION.
1; Cells; 5 uL; white, solid bottom 1536-well Greiner assay plate.
2; Compounds; 23 nL; Kalypsis pin tool (Wako USA) equipped with a 1536-well pin head to transfer to the assay plates.
3; Incubation; 48 hours; 37C incubation.
4; Reagent; 3 uL; CellTiter Glo (Promega).
5; Incubation; 5 min, room temperature
6; Detection; Luminescence, Viewlux PerkinElmer.
NOTES (numbers refer to Sequence numbers above)
1. Briefly, 5 ul of cell reagent was dispensed using a Multidrop Combi Dispenser. The NOMO1 and SEM cells were plated at 500 cells/well and the P12-Ichikawa line at 1000 cells/well.
2. After seeding the cells, 23 nL of MIPE 4.1 library compounds (in DMSO) were added to each plate using a Kalypsys 1536 Pintool dispenser. Bortezomib at final concentration of […] and DMSO were added to each plate as positive and negative controls respectively. For each screen, MIPE 4.1 compounds were added over an eleven-point concentration range […] in 3-fold dilutions.
3. Each plate was covered with a stainless steel gasketed lid to prevent evaporation and incubated for 48 hour at 37C, 95% relative humidity, and 5% CO2.
4-5. Three microliter CellTilter-GloTM luminescent substrate mix (Promega) reagent was added to the assay plate and incubated at room temperature for 5 min.
6. The luminescence signal was measured using a ViewLux (PerkinElmer) multiplate reader with a 2 second exposure time per plate. Data for each compound were normalized as percent viability such that measurements for DMSO and the empty well controls in each plate were defined as 100% and 0%, respectively.
Potency is read from the fitted curve at half-maximal effect.

Row | Compound | Potency | viability
1 | C=C1C(=CC=C2CCC[C@]3(C)[C@@H]([C@H](C)C=C[C@H](C)C(C)C)CC[C@@H]23)C[C@@H](O)C[C@@H]1O | 20.9 µM (active) | 
2 | CS(=O)(=O)c1ccc(C(=O)Nc2ccc(Cl)c(-c3ccccn3)c2)c(Cl)c1 |  | 92.4%
3 | Cc1coc2c1C(=O)C(=O)c1c-2ccc2c1CCCC2(C)C |  | 101%
4 | CN(NC(=O)CC(=O)NN(C)C(=S)c1ccccc1)C(=S)c1ccccc1 | 0.0588 µM (active) | 
5 | O=C(N[C@H](CO)[C@H](O)c1ccc([N+](=O)[O-])cc1)C(Cl)Cl |  | 86.4%
6 | CCCCCN(CCC12CC3CC(CC(C3)C1)C2)C(=O)NCCCc1ccncc1 |  | 100%
7 | Nc1nc(=S)c2[nH]cnc2[nH]1 | 7.43 µM (active) | 
8 | COc1ccc(-c2nc(N3CCOCC3)c3sc(CN(C)c4ncc(C(=O)NO)cn4)cc3n2)cn1 | 0.0235 µM (active) | 
9 | Cc1cnc(Nc2ccc(OCCN3CCCC3)cc2)nc1Nc1cccc(S(=O)(=O)NC(C)(C)C)c1 |  | 96.6%
10 | CNc1nc(Nc2ccc(C(=O)N3CCOCC3)cc2OC)ncc1Cl |  | 100%
11 | CCCS(=O)(=O)Nc1ccc(F)c(C(=O)c2c[nH]c3ncc(-c4ccc(Cl)cc4)cc23)c1F |  | 97.3%
12 | O=c1c2ccccc2nc2n1CCc1c-2[nH]c2ccccc12 |  | 91.4%
13 | CC(=O)O[C@H]1C[C@@H]2CC[C@H]3[C@H]4C[C@H]([N+]5(C)CCCCC5)[C@@H](OC(C)=O)[C@@]4(C)CC[C@@H]3[C@@]2(C)C[C@H]1N1CCCCC1 |  | 104%
14 | NCCS(=O)(=O)O |  | 104%
15 | CCn1c(-c2nonc2N)nc2cnc(Oc3cccc(NC(=O)c4ccc(OCCN5CCOCC5)cc4)c3)cc21 | 1.18 µM (active) | 
16 | CCC(c1ccc(O)cc1)C(CC)c1ccc(O)cc1 (stereo not given) |  | 83.8%
17 | C[C@@H]1CC=CC=CC=CC=C[C@@H](O[C@@H]2O[C@H](C)[C@@H](O)[C@H](N)[C@H]2O)C[C@@H]2O[C@](O)(C[C@@H](O)C[C@@H]3O[C@@H]3C=CC(=O)O1)C[C@H](O)[C@@H]2C(=O)O |  | 103%
18 | CCNC(=O)c1cc2c(-c3cc(OCCN4CCCC4)c(Cl)cc3Cl)nc(N)nc2s1 | 4.69 µM (active) | 
19 | COc1cc2ncnc(Nc3cc(Br)c(O)c(Br)c3)c2cc1OC |  | 92.7%
20 | O=C(C=Cc1ccc(/C=C/C(=O)Nc2ccc(C3=NCCN3)cc2)cc1)Nc1ccc(C2=NCCN2)cc1 |  | 93.9%

Row | Compound | Potency | viability
21 | CCN1CCCC1CNC(=O)c1cc(S(=O)(=O)CC)c(N)cc1OC (stereo not given) |  | 74.2%
22 | COC(=O)Nc1ccc(-c2nc(N3CCOCC3)c3cnn(C4CCN(Cc5cccnc5)CC4)c3n2)cc1 | 1.87 µM (active) | 
23 | Cn1c(=O)c(-c2c(Cl)cccc2Cl)cc2cnc(Nc3cccc(C(=O)O)c3)nc21 |  | 90.6%
24 | c1ccc(CNc2nc(N3CCOc4ccccc43)nc3c2CCCC3)cc1 |  | 93%
25 | Cc1nn(C)c2c1C(c1ccc(C(F)(F)F)cc1)C(C#N)=C(N)O2 (stereo not given) |  | 92.7%
26 | COc1ccccc1OCCNCC(O)COc1cccc2[nH]c3ccccc3c12 (stereo not given) |  | 97.1%
27 | NS(=O)(=O)c1ccc(NC2=CC(=O)c3ccccc3C2=O)cc1 |  | 78.2%
28 | CC(C)(O)[C@H]1CC[C@@](C)([C@H]2[C@@H](O)C[C@@]3(C)[C@@H]4C[C@H](O[C@@H]5O[C@H](CO)[C@@H](O)[C@H](O)[C@@H]5O)[C@H]5C(C)(C)[C@@H](O[C@@H]6OC[C@@H](O)[C@H](O)[C@@H]6O)CC[C@@]56C[C@@]46CC[C@]23C)O1 |  | 103%
29 | N[C@@H](C(=O)N[C@@H]1C(=O)N2C(C(=O)O)=C(Cl)CS[C@H]12)c1ccccc1 |  | 102%
30 | O=C(CCCCCCNC(=O)c1cnc(N(c2ccccc2)c2ccccc2)nc1)NO | 16.6 µM (active) | 
31 | CC[C@H]1OC(=O)[C@H](C)C(=O)[C@H](C)[C@@H](O[C@H]2O[C@H](C)C[C@H](N(C)C)[C@@H]2O)[C@](C)(OC)C[C@@H](C)C(=O)[C@H](C)[C@H]2N(CCCCn3cnc(-c4cccnc4)c3)C(=O)O[C@]12C |  | 95.7%
32 | Cc1cnc(Nc2cccc(CN3CCOCC3)c2)nc1Nc1cccc(S(=O)(=O)NC(C)(C)C)c1 |  | 97.3%
33 | CCCCc1oc2ccc(NS(C)(=O)=O)cc2c1C(=O)c1ccc(OCCCN(CCCC)CCCC)cc1 | 2.09 µM (active) | 
34 | O=P(O)(O)C(O)(Cc1cccnc1)P(=O)(O)O |  | 117%
35 | Cc1ccc(NC(=O)Nc2cc(C(F)(F)F)ccc2F)cc1Nc1ccc2c(c1)NC(=O)C2=Cc1ccc[nH]1 | 20.9 µM (active) | 
36 | CCCCNc1cc(C(=O)O)cc(S(N)(=O)=O)c1Oc1ccccc1 |  | 107%
37 | O=C1C(Cl)=C(NCCN2CCOCC2)C(=O)c2ncccc21 | 9.35 µM (active) | 
38 | O=c1c(O)c(-c2cc(O)c(O)c(O)c2)oc2cc(O)cc(O)c12 |  | 97.9%
39 | Nc1nc(-c2nn(Cc3ccccc3F)c3ncccc23)nc(N)c1N1CCOCC1 |  | 97.6%
40 | CCCCCCCCCCCCc1ccc(S(=O)(=O)Nc2nncs2)cc1 |  | 104%
